Bioassay records from PubChem BioAssay.
M1 antagonist = antagonists of rat M1 muscarinic receptor. CHO-M1 cells, Fluo-4 calcium, ACh EC80 antagonist mode; active compounds read low. B-score at 10 µM. P08482. AID 628. hit rate 3.4% among 64,000;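 active = calcium fluorescence response, raw or row-and-column corrected B-score, differing from the plate sample mean either way at a set confidence level, mostly lower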
Target sequence (P08482 whole entry, looked up): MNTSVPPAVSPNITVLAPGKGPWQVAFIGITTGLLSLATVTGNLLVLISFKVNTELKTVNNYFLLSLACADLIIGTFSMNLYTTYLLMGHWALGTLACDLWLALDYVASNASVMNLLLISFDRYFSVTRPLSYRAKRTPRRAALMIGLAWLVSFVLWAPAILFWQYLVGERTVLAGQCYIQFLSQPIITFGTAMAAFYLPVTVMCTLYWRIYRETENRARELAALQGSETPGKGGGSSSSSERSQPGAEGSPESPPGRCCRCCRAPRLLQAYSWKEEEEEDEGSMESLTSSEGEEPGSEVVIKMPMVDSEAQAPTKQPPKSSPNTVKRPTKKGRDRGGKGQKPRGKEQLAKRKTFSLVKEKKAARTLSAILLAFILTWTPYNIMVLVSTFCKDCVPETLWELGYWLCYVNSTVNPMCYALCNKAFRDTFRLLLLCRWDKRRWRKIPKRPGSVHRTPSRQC
Abs 340nm = absorbance at 340 nm | fold change at 10 µM | AID 708 | 65,000 tested, under 10 active | compound absorbance at 340 nm, fold over control;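 active = at 10 µM dose, initial 340 nm absorbance at least 2 fold that of control wells; inactive = change under 2 fold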;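 also: initial absorbance extrapolated from kinetic A340 decline of NADH oxidation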
mHtt clearance = compounds clearing mutant huntingtin protein | HeLa Exon1htt(103Q)mCFP, aggregate imaging; zero = plate's median compound well | inhibition, % at 1.5 µM | hit rate 0.42% among 47,000;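 active = inhibition of aggregate fluorescence above about 70%, also judged a hit by eye on the cell image, limit read from the data, passing the limit was not always enough; inconclusive = no rule stated for this call; inactive = not judged a hit on image review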;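 also: cells exposed to compound for three days before fixation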
Fluor 339 460 = intrinsic fluorescence of library compounds, ex339/em460 – biochemical, MLSMR library, data from DPM-DC assay, artefact control, profiling panel; fluorescence fold increase at 10 µM; AID 709; hit rate 5.5% among 65,000; compound autofluorescence, ex339/em460 nm, NADH buffer; active compounds read high; 1 = no-compound wells, NADH background;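 active = at 10 µM, mean starting fluorescence two-fold or more over control wells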;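 also: signal is the first read of a kinetic run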
NADH coupling = inhibition of NAD/NADH coupling enzymes, library profiling | coupled PK/LDH NADH assays, four targets | IC50, µM (titrated, usually from 10 µM), for the others: at the highest dose inhibition | hit rate 0.02% among 65,000 | AID 774;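 active = single-dose screening hits from any of four coupled enzyme assays that gave an IC50 when retested across doses; inconclusive = no clear call, values can overlap the other calls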;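 also: the DPM-DC format reads NADH fluorescence rather than 340 nm absorbance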
M1 agonist = M1 muscarinic receptor agonism; AID 626; hit rate 3% among 64,000; CHO-M1 cells, Fluo-4 calcium fluorescence, agonist mode; active compounds read high; B-score at 10 µM;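 active = fluorescence rise, raw or as B-score row- and column-corrected plate score, outside the 99.7% band of its plate's samples, either direction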
An asterisk follows results filed as active; ? = inconclusive; . = not tested or not shown. Rows were chosen to be rich in hits. Some 9.3% of all compounds tested hit in one or more screens of this group.

SMILES	M1 antagonist	Abs 340nm	mHtt clearance	Fluor 339 460	NADH coupling	M1 agonist
CCOC(=O)COc1ccc(S(=O)(=O)NCc2cccnc2)cc1	-0.49	1	.	1.1	2%	0.017
Cc1ccc(N2C(=O)CC(Sc3ncn[nH]3)C2=O)cc1C (configuration not stated)	.	.	15	.	.	.
O=c1nc2n(c3ccc(Br)cc13)CCS2	.	.	-140	.	.	.
COc1ccc2c(C)cc(=O)oc2c1C	-0.013	1.1	-46	2.1*	8%	-0.049
O=C(NCc1ccco1)c1cnn2c(C(F)F)cc(-c3ccccc3)nc12	-1	1.1	-56	2.1*	12%	-1.1
CCOC(=O)Cn1c(=O)c2c(nc3n2CCCCN3c2ccc(C)cc2)n(C)c1=O	0.33	1	-11	1.1	6%	0.34
CC1CCCC(NC(=O)CCn2c(=O)oc3ccccc32)C1C (configuration not stated)	-0.27	0.99	-3	1.1	8%	0.033
CC1(C)CC(=O)C(C=NCCN2CCN(C(=O)C34CC5CC(CC(C5)C3)C4)CC2)=C(O)C1	-0.005	1	.	1.1	2%	0.33
CCOC(=O)N1CCC(NC(=O)c2ccc3c(c2)sc2nc(-c4cccc(OC)c4)cn23)CC1	-1.2	0.98	.	1.8	6%	1.5
C=CCSc1nc(C)c2cc(C)cc(C)c2n1	.	.	-22	.	.	.
Cc1ccc(C2NC(=O)c3c(sc4c3CCN(C)C4)N2)s1 (configuration not stated)	0.035	1	43	2.3*	16%	-1.3
COC(=O)C(C)Oc1ccc2c3c(c(=O)oc2c1)CCCCC3 (configuration not stated)	-0.14	1	-38	3*	1%	0.14
CCOC(=O)N1CCN(C(=O)c2cccn3c(=O)c4sccc4nc23)CC1	0.015	1.1	16	2.5*	2%	-1.2
CCOc1ccc(CCNC(=O)C2CCC(=O)N2C2CCCCC2)cc1OCC (configuration not stated)	0.44	0.99	.	1.1	6%	1.3
N#Cc1nc(-c2ccco2)oc1NCc1ccc(F)cc1	-0.34	1	-86	3.3*	15%	-0.0044
Cn1c(-c2nonc2NC(=O)c2ccc(C(C)(C)C)cc2)nc2ccccc21	1.5	1	.	2.6*	11%	1.4
Cc1ccccc1CS(=O)(=O)CCC(=O)N1CCN(c2ccc(N3CCOCC3)nn2)CC1	-0.062	0.98	-1	3.4*	5%	-0.19
CSCC[C@H](NC(=O)OC(C)(C)C)c1nnc(SCC(=O)Nc2ccc(C)cc2C)o1	-0.034	1	.	1.1	2%	0.69
Cc1cc(=O)oc2cc(OCc3ccc(S(=O)(=O)N4CCOCC4)cc3)ccc12	0.26	1.1	-78	2.1*	1%	-0.34
CC1CCCCN1Cc1nc2c(c(=O)n(C)c(=O)n2C)n1Cc1cccc2ccccc12 (configuration not stated)	0.64	1	.	1.1	9%	-0.46
CCOc1ccc(C(O)C(CN2CCOCC2)c2ccccc2)cc1 (configuration not stated)	.	.	-37	.	.	.
COc1ccc(N2CCN(C(=O)CCCOc3cc(=O)n(C)c4ccccc34)CC2)cc1	0.6	0.98	-6	0.99	4%	1.6
CCOc1ccc2oc(-c3ccccc3)c(C(=O)N3CCN(C)CC3)c2c1	0.38	1.1	.	2.2*	0%	0.49
Cc1nn(-c2ccccn2)c2c1C(c1ccsc1)C1=C(CCCC1=O)N2 (configuration not stated)	0.0027	1.1	.	4.9*	5%	0.026
CC1(C)Cc2c(c(N3CCOCC3)nc3sc(C#N)c(N)c23)CS1	0.17	1.1	.	2.5*	2%	0.24
SMILES	M1 antagonist	Abs 340nm	mHtt clearance	Fluor 339 460	NADH coupling	M1 agonist
CC1(C)NC(=O)N(CCCSc2ccc(Cl)cc2)C1=O	0.79	1.1	.	1.1	9%	0.092
Cc1oc2cc(O)ccc2c(=O)c1Oc1ccccc1Br	-0.31	1.1	.	2.2*	3%	-0.72
CCn1c(=O)cc(SCC(=O)N2CCCCC2)c2ccccc21	-0.27	1.1	-14	1.4	10%	0.38
COc1cc2c(cc1OC)CN(C(=O)c1ccccc1C(=O)O)CC2	-0.83	1	33	1.5	6%	-0.6
COCCn1c(-c2ccc(-c3ccccc3Cl)o2)nc2c1c(=O)[nH]c(=O)n2CC(C)C	0.86	1.1	5	2.1*	13%	-0.93
CC(=O)c1sc(NC(=O)c2ccc(Cn3cc(Br)cn3)o2)nc1C	-0.059	1.1	.	1.1	3%	-0.41
CCn1c(=O)c2cc(C(=O)N3CCOCC3)sc2c2ccccc21	0.87	1.1	-12	2.1*	5%	0.55
COC(=O)c1cc(=O)nc2sc(-c3ccc(F)cc3)nn12	0.0082	1	36	1.2	8%	-0.13
